# Assay outcomes as filed in PubChem.
# HT1080-NT tox: kills 2HG-producing HT-1080-NT fibrosarcoma cells; AID 686970; 1.6% of 360,000 active; Potency, µM (series often up to 46.1 µM), inactives show at the top dose activity, negative = less viability, most hits filed as cytotoxic; HT-1080-NT fibrosarcoma viability, CellTiter-Glo ATP luminescence, 48 h;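 also: NT is the 2HG producing partner of a matched IDH1 knockdown line; 0% = DMSO-treated cells and -100% = media-only wells without cells; nearly all actives have a fitted effect of over 55% in size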
#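 Toxicity toward the 2HG-producing NT line was scored as %Activity, normalised to DMSO and no-cell wells, from CellTiter-Glo luminescence after 48 hours' treatment.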
# TDP1 cell noCPT: qHTS for Inhibitors of human tyrosyl-DNA phosphodiesterase 1 (TDP1): qHTS in cells in absence of CPT | DT40 Tdp1-/- hTDP1 cells, no CPT, ATP luminescence, 48 h | Potency, µM (top dose mostly 46.2 µM), for the others: at the top dose activity change, negative = growth inhibition, most hits filed as inhibitors | 15% of 420,000 active; also: nearly all actives have a fitted effect of over 55% in size
#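 No-CPT arm: Tdp1-/-;hTDP1 DT40 cells (400/well) plus compounds, incubated ≥48 hr at 37 °C. Readout CellTiter-Glo luminescence.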
# DT40 TDP1 CPT: DT40-hTDP1 cell growth loss with CPT | Potency, µM (series often up to 46.2 µM), for inactives: at the highest dose activity change, negative = growth inhibition, most hits filed as inhibitors | 12% of 420,000 active | chicken DT40 Tdp1-/-;hTDP1 cells + 20 nM CPT, ATP luminescence, 48 h; also: nearly all actives have a fitted effect of over 55% in size
#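 Chicken DT40 Tdp1-/- cells stably complemented with human TDP1 were seeded at 400 cells/well in medium containing 20 nM camptothecin, exposed to pin-transferred compounds, and grown at 37 °C for at least 48 hr. Viability was read as ATP luminescence.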
# KB-V1 cytotox: KB-V1 MDR subline cytotoxicity; Potency, µM (highest dose often 46.1 µM), most hits filed as cytotoxic; 3.4% of 400,000 active; KB-V1 MDR cells viability, CellTiter-Glo, 72 h; also: nearly all actives have a fitted effect of over 60% in size
#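 Following 72 h at 37 degrees C with compound, KB-V1 cell viability was read by CellTiter-Glo luminescence, medium being phenol-red-free DMEM plus 10% FBS; concentration-response parameters came from normalized, curve-fitted qHTS data.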
# KB-3-1 cytotox: kills parental KB-3-1 adenocarcinoma cells. KB-3-1 viability, CellTiter-Glo ATP luminescence, 72 h. Potency, µM (highest dose often 46.1 µM), most hits filed as cytotoxic. 1.4% of 400,000 active; also: nearly all actives have a fitted effect of over 60% in size
#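 Cytotoxicity measured as CellTiter-Glo luminescence after 72 h at 37 C. Compound titrations were pinned onto drug-naive KB-3-1 parental adenocarcinoma cells grown in DMEM with 10% FBS, and normalized data fitted to concentration-response curves.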
# HT1080 IDH1KD tx: toxicity to HT-1080 IDH1 knockdown cells (counter line). HT-1080 IDH1 knockdown viability, ATP luminescence, 48 h. Potency, µM (top dose mostly 46.1 µM), inactives show at the top dose activity, negative = toxicity, hits mostly cytotoxic. 2% of 360,000 active. AID 686971;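 also: 0% = DMSO wells and -100% = cell-free medium wells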
#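 Luminescent ATP read-out (CellTiter-Glo, 10 min at room temperature) after 48 h compound exposure at 37 °C gave viability of IDH1-knockdown HT-1080 cells. Activity was normalised to DMSO and cell-free wells, then fitted as concentration-response curves.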
# * = called active by the depositor; i = inactive; ? = inconclusive; . = not tested or not shown; [ ] = another dose, or the depositor's remark. Rows were chosen to be rich in hits. Some 19% of all compounds tested hit in one or more screens of this group. Calls follow the shape of the dose curve; as a rule, active = well fitted curve in the direction sought with a large enough effect; inconclusive = small, poorly fitted or top-dose-only effect, or another doubt; inactive = no such curve, though single readings can be large; an effect the other way counts as inactive or inconclusive. Unless noted, % is scaled to controls: 0 for no effect and ±100 for the full control effect; potency is read from the fitted curve at half-maximal effect.
SMILES,HT1080-NT tox,TDP1 cell noCPT,DT40 TDP1 CPT,KB-V1 cytotox,KB-3-1 cytotox,HT1080 IDH1KD tx
COc1ccc(-c2nn(Cc3ccccc3)cc2C(=O)N2CCN(c3ncccn3)CC2)cc1OC,-4%[9.24 µM],-4%,-4%,?,i,2%
CCCc1cnc2c(c1SCc1cccc(C)c1)c(=O)n(C)c(=O)n2C,.,?,16µM*,i,i,.
CCc1nc2ccccc2c(=O)n1NC(=O)c1c(O)c2ccccc2n(CC)c1=O,-10%,?,?,8.2µM*,?,2%
COc1cccc(CN(C)C(=O)c2ccc(Oc3ccccc3)cc2)c1OC,?,21µM*,26µM*,i,i,-20%
O=C(CCCCCCC(=O)Nc1ccccc1)NO,.,0.6µM*,0.42µM*,1.3µM*,8.2µM*,.
CCc1ccc(N2C=C(C(=O)OC)C(c3ccc(OC)cc3)C(C#N)=C2N)cc1 (configuration not stated),?,-82%,?,18µM*,?,?
Cc1ccc(NS(=O)(=O)c2cc(NC(=O)c3ccc4c(c3)NC(=O)CS4)ccc2Cl)c(C)c1,?,26µM*,?,?,?,?
N#Cc1ccc(Nc2nc(-c3ccccc3)c(C(=O)c3ccccc3)s2)cc1,?,23µM*,18µM*,?,?,?
CCOC(=O)c1c(CC(C)C)csc1NC(C)=O,-13%,-10%,8%,i,i,-10%
CCCN(C(=O)c1cc2c(s1)-c1c(C)cccc1OC2)c1ccc(OCC)cc1,.,5.2µM*,5.2µM*,i,i,.
Cc1ccccc1C(=O)Nc1nnc(-c2ccc(F)cc2)o1,?,5.8µM*,6.5µM*,i,?,?
CCCCN(C(=O)c1ccc(NC(=O)C(C)C)cc1)c1ccccc1,-16%,-25%,-19%,i,i,-1%
C=CCN(c1ccccc1OC)S(=O)(=O)c1cccc(C(=O)OCC(=O)c2c(N)n(C)c(=O)n(C)c2=O)c1,-6%,18µM*,?,8.2µM*,?,-1%
Cc1ccc(-n2c(=O)c3c(c4cc(C)ccc4n3C)n(CC(=O)Nc3cc(C)cc(C)c3)c2=O)cc1,.,-14%,1%,i,i,.
CCn1c(SCC(=O)NC2CCCCC2)nc2c(c1=O)SC(C)C2 (configuration not stated),-5%,?,?,2.3µM*,i,4%
COc1ccc(C(NC(=O)C(C)C)c2ccc3cccnc3c2O)cc1 (configuration not stated),1.6µM*,0.46µM*,0.73µM*,?,i,?
CC(C)(C)OC(=O)N[C@@H](CCCCNC(=O)OCc1ccccc1)c1nnc([C@H](CCCCNC(=O)OCc2ccccc2)NC(=O)OC(C)(C)C)o1,2%,?,?,i,i,-4%
COc1ccc(C2=NO[C@@H]3C(=O)N(c4ccc5c(c4)OCCO5)C(=O)[C@H]23)cc1OC,0%,-6%,-7%,i,i,5%
Cc1cn([C@H]2C[C@H](O)[C@@H](CNCc3ccc(F)c(N4CCOCC4)c3)O2)c(=O)[nH]c1=O,-3%,6%,10%,?,i,4%
COc1ccc(NC(=O)N2CC3(CCN(C(=O)c4csnn4)CC3)C2)cc1,.,-4%,4%,.,.,.
Cc1cc(C)n(-c2cccc(CN3CCC(CO)(Cc4ccccc4)CC3)c2)n1,-12%,23µM*,?,?,i,-12%
O=C1Nc2ccc(Br)cc2/C1=C/C1CC=CCC1 (configuration not stated),?,?,18µM*,i,?,21µM*
CN1CCN(CCCNC(=O)Cn2ncc3c4ccccc4n(C)c3c2=O)CC1,2%,-2%,-4%,i,i,3%
C[C@@H]1CN([C@@H](C)CO)C(=O)c2cc(Br)cnc2O[C@H]1CN(C)C(=O)Cc1ccccn1,1%,12%,1%,i,i,6%
CN(C)C(=O)c1cccc(-c2cnc3c(NC=O)cc(-c4cccc(C(F)(F)F)c4)cn23)c1,23µM*,8.2µM*,8.2µM*,?,i,18µM*
SMILES,HT1080-NT tox,TDP1 cell noCPT,DT40 TDP1 CPT,KB-V1 cytotox,KB-3-1 cytotox,HT1080 IDH1KD tx
O=C(CCNS(=O)(=O)c1ccc2c(c1)CCN2C(=O)C1CC1)Nc1ccc(OC(F)(F)F)cc1,.,?,?,?,i,.
CC(=O)N(C)c1cc([N+](=O)[O-])ccc1OCc1ccccc1,0%,-22%,-9%,21µM*,i,-4%
COc1ccc(-c2[nH]ncc2C(=O)NCc2ccccc2OC)cc1,.,-23%,-1%,.,.,.
N#C/C(=C/c1cccn1-c1cccc(C(=O)O)c1)c1ccc(F)cc1,0%,24%,5%,i,i,0%
COc1ccc([C@H]2CC(=O)C=C(c3ccc(NC(C)=O)cc3)C2)cc1OC,4%,?,?,i,i,-1%
O=C(NC1CCCCC1)C(c1ccncc1)n1c(=O)c(-c2cc3ccccc3[nH]2)nc2ccccc21 (configuration not stated),?,?,18µM*,16µM*,21µM*,?
COc1ccc(OC)c(NC(=O)c2cc(=O)c3c(C)cc(C)cc3o2)c1,.,?,-6%,i,i,.
CCCOc1ccc(C(=O)CCC(=O)NNC(=O)c2ccncc2)cc1,4%,8%,7%,5.8µM*,?,-1%
Cc1ccc(NC(=O)c2cc3c(s2)CCCC3)cc1,-27%,-30%,?,i,i,-8%
CCc1ccc(Cc2cnc(NC(=O)c3ccc4c(c3)CC(c3ccccc3)OC4=O)s2)cc1 (configuration not stated),.,18µM*,?,i,i,.
O=C(/C=C/c1ccc(OC(F)F)cc1)Nc1cccc(S(=O)(=O)NC2=NCCCCC2)c1,-5%,?,?,?,i,-15%
CCc1ccc(-n2nc3ccc(NC(=O)c4ccc(C#N)cc4F)cc3n2)cc1,.,.,.,i,i,.
Cc1cc(C)cc(NS(=O)(=O)c2ccc3[nH]cc(C(=O)N(C)Cc4ccccc4)c(=O)c3c2)c1,.,?,0%,i,i,.
